Hit rate of the full screen: of about 48,000 compounds, about 13,000 (27%) showed an effect of 50% or more. This is one part of the list.
System: Wolbachia pipientis
Experiment: Anti-Wolbachia Cell-Based Screen
Format: functional
Design: scale not given: in the data most compounds retested in dose-response had high values
Conditions: 5 µM

Row | SMILES | Percent Effect [%]
1 | CC(C)Nc1nc2c(c(NC3CC3)n1)CCN(C1CCOCC1)CC2 | -24.37
2 | Cc1nc(CN2CCC(CNC(=O)C3CCOC3)CC2)oc1C (centres undefined) | -1.518
3 | CCC(NC(=O)c1cnc(N(C)C)nc1C)c1ccncc1 (centres undefined) | -21.92
4 | Cn1cc(S(=O)(=O)Nc2ccc3[nH]c(C4CCC4)nc3c2)cn1 | -3.023
5 | CCOC(=O)C(CO)NC(=O)CCc1cccc(OC2CCCC2)c1 (centres undefined) | -6.497
6 | CCOCC1CN(S(C)(=O)=O)Cc2nn(C)cc21 (centres undefined) | -37.27
7 | CC(Cn1cccn1)NC(=O)NCc1ccccn1 (centres undefined) | -2.779
8 | CC(C)N(C)Cc1cnc2n1CCN(C(=O)Cc1ccsc1)C2.O=C(O)C(F)(F)F | 75.58
9 | CS(=O)(=O)N1CCN(CC(O)COc2ccc(Cl)cc2)CC1 (centres undefined) | 153.2
10 | CCOC(=O)c1n[nH]cc1CN1CCCC(N(C)Cc2ccccc2)C1 (centres undefined) | -2.39
11 | CN(C)C1(CNC(=O)Cc2ccc(F)cc2)CCOCC1 | -8.041
12 | CN(Cc1ncc(-c2ccccc2)o1)C1CCCN(c2cccnn2)C1 (centres undefined) | 2.582
13 | Cc1cnc(CNC(=O)NC2CCCN(c3ccccc3F)C2)s1 (centres undefined) | -4.354
14 | Cc1ccc(C(=O)NCCNC(=O)c2cncnc2C(C)C)cc1F | 15.15
15 | Cc1cc(C)nc(NC(C)Cc2cnccn2)n1 (centres undefined) | -26.5
16 | Cc1c[nH]nc1C1CCCCN1C(=O)CC1(O)CCCCC1 (centres undefined) | 121.5
17 | O=C(c1ccccc1F)N1CC(c2nc(C3CC3)no2)C1 | 5.464
18 | CNc1ccnc(N2CCC(c3nnc(CN4CCCC4)n3C)CC2)n1 | 5.752
19 | O=C(N1CCCC(n2cncn2)C1)C1(c2cccc(F)c2)CC1 (centres undefined) | 123
20 | CC(C)CN1CCCC12CCN(c1nncs1)C2.O=C(O)C(F)(F)F (centres undefined) | 16.12
21 | COc1ccncc1NCc1ccsc1 | 15.23
22 | O=C(c1cc2cccc(F)c2[nH]1)N1C[C@@H](O)[C@H](N2CCOCC2)C1 | 110.4
23 | CN(C)CCCNC(=O)CNC(=O)N1CCc2c([nH]c3ccccc23)C1 | 22.94
24 | OC[C@@H]1CCCN1Cc1cn(C2CCN(C3CCCC3)CC2)nn1 | -5.2
25 | Cn1cc(C[C@H]2[C@H](N3CCOCC3)CCN2C2CCOCC2)cn1.O=C(O)C(F)(F)F.O=C(O)C(F)(F)F | -4.511

Row | SMILES | Percent Effect [%]
26 | Cc1cn2c(=O)c(-c3ccnc(N[C@@H](C)CO)n3)cnc2s1 | 99.21
27 | CC1(C)CNC(=O)c2nc(CCN3CCOCC3)[nH]c2C1 | -31.15
28 | Cc1nc(CC(C)C)cc(C(=O)N2C[C@@H](CN(C)C)[C@@H](CO)C2)n1 | -9.006
29 | Cc1csc(NC(=O)NCCCN2CCC(C(N)=O)CC2)n1 | 96.37
30 | O=C(Cc1cc(-c2ccc3c(c2)OCO3)on1)NC1CCCC1 | -5.202
31 | Cc1cc(C(=O)NC2(c3ccc(Br)cc3)CC2)n(C)n1 | 77.44
32 | CCC(C)Oc1ccc(CNCCNS(C)(=O)=O)cc1Cl (centres undefined) | 97.61
33 | FC(F)(F)CN1CCC(CNc2nc3ccccc3o2)C1 (centres undefined) | 19.02
34 | O=C(NCCc1ccccc1)N1CCCCC1C1OCCO1 (centres undefined) | 1.192
35 | Cc1ccc(OCCC(=O)NC(C)c2ccncc2)cc1 (centres undefined) | -14.45
36 | CCc1cc(C(=O)N2CCC(Nc3ccc(C)nn3)CC2)sc1C | -9.138
37 | CCc1nc(CSCc2csc(CS(C)(=O)=O)n2)cs1 | 115
38 | CC1CCCCN1C1CN(C(=O)c2sccc2S(N)(=O)=O)C1 (centres undefined) | 5.602
39 | CCN1CCN(C[C@@H]2CN(c3ncc(Cl)cc3Cl)C[C@@H]2CO)CC1 | -5.198
40 | Cc1csc(CCNC(=O)C2CCCN(C3CCOCC3)C2)n1 (centres undefined) | -10.65
41 | Cc1ccc(C(C)NCc2cn(CCC(N)=O)c3ccccc23)cc1C (centres undefined) | -0.5436
42 | NC(=O)COc1cccc(C(=O)N2CCCC(n3ccnc3)C2)c1 (centres undefined) | 2.122
43 | Cc1ccc2cccc(S(=O)(=O)N(C)CC3CCN(C)C3)c2n1 (centres undefined) | 116.7
44 | Cc1nnc([C@@H]2CC[C@@H]3[C@@H](CCN3C3CCC3)O2)o1 | 107.1
45 | Cn1cnnc1CNC(=O)Nc1cc(C(F)(F)F)c[nH]c1=O | -11.16
46 | COCc1nc2cc3c(cc2c(=O)o1)OCCCO3 | -7.292
47 | CNc1cc(CCNC(=O)CC(C)C)nc(-c2ccccn2)n1 | 101.5
48 | COc1cccc(C(=O)N2CC[C@@H]3[C@H](CC2)N(C)CCS3(=O)=O)c1.O=C(O)C(F)(F)F | -1.721
49 | Cc1nc(CN2CCC3(CC2)NC(=O)CC3c2ccncc2)cs1.O=C(O)C(F)(F)F.O=C(O)C(F)(F)F (centres undefined) | 104.7
50 | COCCN1CCCC(Cc2cnc(-c3c(C)nn(C)c3C)cn2)C1 (centres undefined) | 161.1

Row | SMILES | Percent Effect [%]
51 | O=C(CN1CCOC1=O)N1CC[C@@H](c2ccc3ccccc3c2)[C@H](O)C1 | 1.475
52 | CCN1CCCC(C)(C(=O)NCc2nnnn2-c2ccccc2)C1 (centres undefined) | 65.9
53 | O=C(CCCn1cncn1)N1CCC2(CCCNC2=O)C1 (centres undefined) | -3.772
54 | COc1ccc2c(C)c(C(=O)N3CCC(NC(C)=O)C3)oc2c1 (centres undefined) | 4.828
55 | Cc1cc(CN2CCN(c3ccnc(-c4ccccc4)n3)CC2)no1 | 122.7
56 | Cn1nc(CN2CCCC2)c2c1CN(C(=O)Nc1cccc(F)c1)CC2.O=C(O)C(F)(F)F | -17.26
57 | Cc1ccc(CN2CC[C@H]3[C@H]2CCN3S(=O)(=O)C2CC2)cc1.O=C(O)C(F)(F)F | -0.5114
58 | O=C(NCc1ccccc1CN1CCCCC1)Nc1nncs1 | -2.637
59 | CCN1CCNC(=O)C12CCN(S(=O)(=O)c1ccc(OC)cc1)CC2 | 15.65
60 | Cn1cc(CCNC(=O)NC2CCS(=O)(=O)C2)cn1 (centres undefined) | -13.02
61 | CN(c1ccc2ccccc2c1)S(=O)(=O)c1cc(C(=O)O)cs1 | 28.59
62 | CC(C#N)NS(=O)(=O)c1cccc(C(C)C)c1 (centres undefined) | 0.8918
63 | CCC(=O)N1CCc2[nH]cnc2C12CCN(C(=O)c1snnc1C)CC2 | 7.824
64 | Cc1nnc(NC(=O)N2CCCN(C3CCCC3)CC2)s1 | -2.14
65 | c1ccc(-c2nc(CNCCn3cccn3)cs2)cc1 | 17.11
66 | CC(C)c1cc(C(=O)N2CCCN(Cc3ccccc3)CC2)n[nH]1 | -13.62
67 | CCc1nnc(CNC(=O)c2cc3c(nc2OC)CCC3)s1 | 18.91
68 | Cc1cnn(Cc2cc(F)ccc2F)c1NC(=O)C1COCCO1 (centres undefined) | -3.747
69 | COCCNC(=O)C1(CCCc2cccnc2)CCCN1C (centres undefined) | 112.4
70 | CC(C)(C)C(=O)N1CCC2(CC1)CC(Oc1ccccc1)CO2 (centres undefined) | -1.342
71 | CN(C)C(=O)[C@H]1CC[C@@H]2[C@@H](CCN2C(=O)N(C)C)O1 | -14.11
72 | CC(NC(=O)c1ccc2c(c1)COC2)c1cccc(N2CCOC2=O)c1 (centres undefined) | -4.788
73 | O=C(c1ccc(-c2cc[nH]n2)cc1)N1CC[C@H](CO)[C@H](O)C1 | 0.4
74 | CC1CCC(NS(=O)(=O)CC(=O)NCC2CCC2)CC1 (centres undefined) | 101.5
75 | COc1ccccc1C1(C(=O)NCCN2CCOCC2)CCOCC1 | 3.862

Row | SMILES | Percent Effect [%]
76 | O=C(NC[C@H]1Cn2c(-c3ccccc3)cnc2CO1)C1CC1 | -24.2
77 | CCc1noc(CN(C)C(=O)c2ccnc(OC3CCC3)c2)n1 | -5.488
78 | Cc1nc(N2CCOc3ccc(CO)cc3C2)c2nc(C)oc2n1 | -3.074
79 | CCc1nc(CNc2cc(C)nc(-c3cccnc3)n2)cs1 | 88.21
80 | O=C(C1=CCCC1)N1CCC[C@]2(C[C@@H](Oc3ncccc3F)CO2)C1.O=C(O)C(F)(F)F | -5.101
81 | COc1ccc(Cl)cc1CS(=O)(=O)CC(=O)NC(C)CCC(C)C (centres undefined) | 2.702
82 | Cc1cccc(S(=O)(=O)N2C[C@H]3C[C@H](C(=O)NCC4CC4)[C@@H](C2)O3)c1 | -9.673
83 | CC(C)Nc1ccnc(N2Cc3cnc(C(C)(C)C)nc3C2)n1 | 10.33
84 | CC(=O)N1CCC2(CC1)CN(CC(C)C)CC21CCNC1=O.O=C(O)C(F)(F)F (centres undefined) | -42.64
85 | Cc1nc(C)n(C2CCCN(C(=O)c3ccc(F)cc3F)C2)n1 (centres undefined) | 4.826
86 | CC1(C)CN(C(=O)c2cc(F)cc3[nH]cnc23)CCS1 | 94.05
87 | NCCc1nc(N(Cc2nccs2)C2CC2)c2ccccc2n1 | 3.563
88 | CC(=O)N1CCC(NC(=O)NCCCc2cn[nH]c2C)CC1 | -4.714
89 | O=C1NCC2(CCCN(Cc3ccc(F)cc3)C2)Oc2ccccc21 (centres undefined) | 110.4
90 | CC(=O)N1CCC(CCNC(C)c2cc(C)cc(C)c2)CC1 (centres undefined) | -3.402
91 | COc1cccc(N2CCN(C(=O)[C@H](O)C3CCCCC3)CC2=O)c1 | -19.32
92 | CCO[C@H]1CCN(S(=O)(=O)c2cn(C)cn2)[C@H]1Cc1ccccc1.O=C(O)C(F)(F)F | -2.456
93 | Cc1nc(CCCNC(=O)c2c(F)cccc2Br)n[nH]1 | 89.06
94 | Cc1cc(F)ccc1CNCc1cccc(C(=O)N2CCCC2)c1 | 100.5
95 | Clc1ccc2nc(N3CCC(NCCCC4CCOC4)CC3)sc2c1 (centres undefined) | 5.411
96 | COc1ccc(C)cc1C(=O)N1C[C@@H](CN(C)CCO)[C@@H](CO)C1 | -25.29
97 | COCc1ccccc1CNCc1c(C)nn(C)c1N(C)C | 5.243
98 | O=C(Cc1cccc(F)c1F)NS(=O)(=O)c1ccc(Cl)cc1F | 16.65
99 | CN(C)C(=O)c1cccc(CN2CCOC(Cn3cncn3)C2)c1 (centres undefined) | 102.1
